# A selection: hits, their analogues and other compounds. The true share with any hit is near 6.2%.
# HT1080-NT tox – kills 2HG-producing HT-1080-NT fibrosarcoma cells | actives 1.6% (n = 360,000) | AID 686970 | HT-1080-NT fibrosarcoma viability, CellTiter-Glo ATP luminescence, 48 h | Potency, µM (series often up to 46.1 µM), most hits filed as cytotoxic;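 further: NT is the 2HG producing partner of a matched IDH1 knockdown line; nearly all actives have a fitted effect of over 55% in size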
#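 Read-out is CellTiter-Glo luminescence after 10 minutes at room temperature, following 48 hours' compound treatment of HT-1080-NT cells (750 cells/well, RPMI, 5% FBS, 37 degrees C).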
# HT1080 IDH1KD tx – toxicity to HT-1080 IDH1 knockdown cells (counter line). actives 2% (n = 360,000). AID 686971. HT-1080 IDH1 knockdown viability, ATP luminescence, 48 h. Potency, µM (highest dose often 46.1 µM), most hits filed as cytotoxic
#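 HT-1080-IDH1KD cells (IDH1 knocked down), 750/well in RPMI with 5% FBS, treated with compound 48 h at 37 degrees C. Viability by CellTiter-Glo luminescence, normalised to DMSO and no-cell wells; concentration-response curves classed.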
# KB-3-1 tox – KB-3-1 parental cell cytotoxicity; KB-3-1 viability, CellTiter-Glo ATP luminescence, 72 h; Potency, µM (top dose mostly 46.1 µM), hits mostly cytotoxic; actives 1.4% (n = 400,000); further: nearly all actives have a fitted effect of over 60% in size
#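 KB-3-1 cells, DMEM (no phenol red) + 10% FBS; compound by pin transfer, 72 h, 37 °C. Readout: CellTiter-Glo luminescence after 10 min. Data normalized, curve-fitted.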
# KB-V1 MDR tox – KB-V1 MDR subline cytotoxicity. Potency, µM (highest dose often 46.1 µM), actives largely listed as cytotoxic. KB-V1 MDR cells viability, CellTiter-Glo, 72 h. actives 3.4% (n = 400,000). AID 1347076; further: nearly all actives have a fitted effect of over 60% in size
#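 Luminescent ATP read-out (CellTiter-Glo, 10 min) measures survival of drug-selected KB-V1 MDR cells after 72 h, 37 degrees C compound exposure. Medium: phenol-red-free DMEM, 10% FBS. Values from fitted concentration-response curves.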
# ATXN2 expr inh – inhibitors of ATXN2 expression. HEK-293 ATXN2-luciferase reporter, luminescence, 24 h. Potency, µM (series often up to 57 µM), most hits filed as inhibitors. actives 0.72% (n = 360,000). AID 1745845; further: nearly all actives have a fitted effect of over 55% in size
#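 qHTS (up to 57 uM final) was run with 24 h compound exposure of reporter cells at 37 °C. Each well was multiplexed: SteadyGlo luminescence measured ATXN2-luciferase expression after a fluorogenic Gly-Phe-AFC viability readout (25 uM final).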
# S2 tox – viability counter-screen for ATXN expression inhibitors | S2 cells (HEK-293 line with an ATXN2-luciferase reporter) viability, CellTiter-Fluor protease fluorescence, 24 h | Potency, µM (doses to about 56.7 µM), hits mostly cytotoxic | actives 0.49% (n = 400,000) | AID 651635; further: nearly all actives have a fitted effect of over 40% in size
# Numbers stand for hits; i = inactive; ? = inconclusive; nt = no result shown; ! = not confirmed by another sample; [ ] = dose if it differs, or a comment. The call rests on the fitted dose curve; in most records, active means well fitted curve in the direction sought with a large enough effect; inconclusive means small, poorly fitted or top-dose-only effect, or another doubt; inactive means no such curve, though single readings can be large; an effect the other way counts as inactive or inconclusive.
SMILES,HT1080-NT tox,HT1080 IDH1KD tx,KB-3-1 tox,KB-V1 MDR tox,ATXN2 expr inh,S2 tox
COC(=O)c1cn([C@H]2C[C@@H](C(=O)N3CCCCCC3)N(Cc3ccsc3)C2)nn1,nt,nt,nt,nt,nt,i
O=C(C1CC1)N1CCc2cc(Br)cc(S(=O)(=O)N3CCCCCC3)c21,i,i,?,9.2µM,i,?
CCCC(=O)NC(c1ccco1)c1cc([N+](=O)[O-])c2cccnc2c1O (stereo not given),i,i,?,?,?,i
C=CC[C@H](CC(=O)N(CCO)Cc1ccccc1)C(=O)N[C@@H](COC(=O)[C@@H](CC=C)Cc1ccc(F)cc1)Cc1c[nH]c2ccccc12,?,?,i,i,i,28µM
O=C(CNC(=O)c1ccco1)N=Nc1c(O)n(CCc2ccccc2)c2ccccc12,4.1µM,1.8µM,1.3µM,3.7µM,nt,?
O=C(NCC(c1cccs1)N1CCOCC1)c1ccc(Cl)s1 (stereo not given),nt,nt,?,16µM,i,i
CC(C)Cn1cnc2c(c(-c3ccccc3)c(-c3ccccc3)n2Cc2ccco2)c1=N,?,16µM,?,?,i,?
CCOc1cc(/C=C2\CN(CC)C/C(=C\c3ccc(O)c(OCC)c3)C2=O)ccc1O,2.59µM,2.91µM,?,?,?,?
Cc1cc(C)cc(NC(=O)CSc2nc3nc(C)cc(C)n3n2)c1,i,i,i,18µM,i,i
COCCNC(=O)c1sc2nc(-c3ccccc3)cn2c1C,i,i,i,13µM,i,i
CC1(C(=O)Nc2ccc(Cl)c(C(F)(F)F)c2)Cc2c(-c3cccc(C(N)=O)c3)ccnc2O1 (stereo not given),23.1µM,?,i,?,?,?
COc1ccc(CNC(=O)C2=C(C)C(=O)OC23CCN(C(C)=O)CC3)cc1,nt,nt,i,i,nt,nt
Cc1ccc(-c2cc(C(F)(F)F)n3nc(C(=O)NCC45CC6CC(CC(C6)C4)C5)cc3n2)cc1,nt,nt,i,?,i,i
COc1cc(/C=N/NC(=O)c2nc(-c3ccccc3)n(-c3ccccc3)n2)ccc1O,i,i,i,i,i,i
COc1ccc(Sc2nc(-c3ccccn3)ncc2OC)cc1,?,?,i,?,22µM,?
COc1ccc(OCCN2CCC(C(=O)NC(c3ccc(F)cc3)c3ccc4ccccc4n3)CC2)cc1 (stereo not given),?,?,?,i,?,?
CC[n+]1c(/C=C/c2c[nH]c3ccccc23)ccc2cc(C)ccc21,29µM,18µM,9.2µM,i,?,?
CCCCN(Cc1cc2ccccc2[nH]c1=O)C(=O)c1cccc(Cl)c1,nt,nt,i,i,i,?
CN(CCOc1ccc(Cl)cc1)Cc1cccc(S(=O)(=O)N(C)C)c1,i,i,21µM,7.3µM,i,i
C#CCN(C[C@@H]1[C@@H](OC(=O)Nc2cccs2)[C@@H](OC(=O)Nc2cccs2)Cn2c(=O)ccc(=O)n21)S(=O)(=O)c1ccc(C)cc1,18.4µM,16.4µM,?,i,3.55µM,3.55µM
O=Cc1ccc2noc(-c3ccc(Cl)cc3)c2c1,i,i,?,23µM,i,i
Cc1ccc(-c2nnc(N3CCC(C)CC3)c3ccccc23)cc1,i,i,i,?,nt,?
c1ccc(CSc2nnc(-c3ccccc3)c(-c3ccccc3)n2)cc1,i,i,i,18µM,i,i
CSc1ccc(/C=C/c2cc(=O)c3ccccc3[nH]2)cc1,i,i,i,3.66µM,i,i
C=CCn1c(-c2cccnc2Cl)nc2cc(Cl)c(Cl)cc21,i,i,i,i,i,i
SMILES,HT1080-NT tox,HT1080 IDH1KD tx,KB-3-1 tox,KB-V1 MDR tox,ATXN2 expr inh,S2 tox
O=C(OCc1cn(Cc2ccccc2)nn1)c1ccccc1,i,i,i,i,i,i
COc1ccc(C(C)(O)c2nc(-c3ccccc3C)cs2)cc1 (stereo not given),?,9.2µM,4.6µM,5.2µM,i,i
CC(C)(C)c1ccc(OCC(O)CN(CCO)CC(O)Cn2ccc3ccccc32)cc1 (stereo not given),?,?,?,?,i,i
COCCN1CCC(CNCc2cn(-c3cc(C)ccc3C)nc2-c2ccccc2)C1 (stereo not given),26µM,?,i,i,nt,?
CCc1ccc(CNC(=O)CCCN2C(=O)c3cccnc3Oc3ccc(Cl)cc32)cc1,nt,nt,i,i,nt,nt
COc1ccc(N(C(C)C(=O)N2CCC(Cc3ccccc3)CC2)S(C)(=O)=O)cc1 (stereo not given),i,i,?,3.66µM,i,i
O=S(=O)(c1ccc2ncccc2c1)N1CCN(c2nc(-c3cccs3)nc3ccccc23)CC1,i,i,nt,nt,nt,nt
COc1ccc(N=c2cc(-c3ccc(OC)cc3)oc3ccccc23)cc1,i,?,i,?,?,?
Oc1ccccc1C(=S)N1CCN(c2cccc(Cl)c2)CC1,i,i,i,i,i[11.3 µM],i
C#CCN(C[C@@H]1[C@@H](OC(=O)NCc2ccccc2F)[C@@H](OC(=O)NCc2ccccc2F)Cn2c(=O)n(CCCCCC)c(=O)n21)S(=O)(=O)c1ccc(C)cc1,i,i,i,i,i,?
CC1CCN(CC[S-])CC1.O.O.[Cl][Pt],nt,nt,13µM,?,nt,nt
Cc1ccc(C)c(NC(=O)C(Sc2ncnc3ccccc23)c2ccccc2)c1 (stereo not given),i,i,i,16µM,i,i
Cc1c(C(=O)NCC(C)(C)N2CCOCC2)cnn1-c1nccc(-c2cccs2)n1,nt,nt,nt,nt,nt,i
Cc1cccc(NC(=O)/C=C/c2ccc([N+](=O)[O-])s2)c1,2.91µM,4.11µM,5.8µM,4.61µM,8.91µM,8.91µM
c1ccc(CCn2c(C3CC3)nc3ccccc32)cc1,?,i,i,21µM,i,i
COc1cc(Br)c(CC(=O)NO)cc1OC,i,i,nt,nt,nt,nt
CCOc1ccccc1CNC(=O)c1cc(-c2ccc(Cl)s2)nc2ccccc12,nt,nt,i,i,i,i
CCOC(=O)c1cnc2nc(NCc3cccc(Br)c3)[nH]n2c1=O,nt,nt,i,i,i,i
Cc1cccc(NCc2ccc(O)c3ncccc23)c1,18.4µM,?,23.1µM,i,i,i
O=C(c1cc2sccc2n1Cc1ccccc1)N1CCCc2ccccc21,i,i,i,i,i,i
CN1CCCC(n2nc(Cc3ccc(Cl)cc3)c3ccccc3c2=O)CC1 (stereo not given),5.2µM,4.1µM,6.5µM,?,35µM!,32µM!
CCc1ccc(S(=O)(=O)c2c(C(=O)c3ccccc3)cnc3ccc(CC)cc23)cc1,nt,nt,i,i,?,i
CC1CCCN(C(=O)c2ccc(CSc3nc4ccncc4n3Cc3ccccc3)cc2)C1 (stereo not given),nt,nt,i,i,nt,nt
CC1=NC(=O)C(N=Nc2cccc(C(=O)O)c2)N1c1ccccc1 (stereo not given),i[9.24 µM],i,i,i,8.91µM,?
CCOC(=O)c1c(C)[nH]c(C(=O)COC(=O)c2ccc(O)cc2)c1C,i,i,i,?,i,i
COc1cc(OC)c(NC(=O)Nc2sc3nc4n(c(=O)c3c2C)CCC(C)CC4)cc1Cl (stereo not given),nt,nt,i,i,i,?

# Assay outcomes: PubChem, National Center for Advancing Translational Sciences (NCATS)
